These results are taken from PubChem BioAssay.

A number with no mark means an inactive call. Calls of active or inactive are those of the source. Rule as the data show it, unless noted: active = inhibition above about 36%; inactive = the rest.

As usually defined, the inhibition is the change of the read-out against control, counted positive when it falls.

The test system of experiment [1] is transactivating tegument protein VP16 (Human herpesvirus 1). Briefly: compounds suppressing VP16-driven luciferase signal – cell-based, luminescence, single concentration, counter-screen for SRC2 inhibitor project (AID 652007). To be noted: cell-based VP16 transactivation luciferase reporter, at 8.9 µM, hits give high values.
Experiment [2] deals with Nuclear receptor coactivator 2 (Homo sapiens) (UniProt Q15596). Briefly: inhibition of GAL4-SRC2 driven luciferase expression – cell-based, luminescence, HEK293, triplicate, confirmation (AID 652008;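 active = mean inhibition above 46.5%, the solvent-only control mean plus 3 SD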;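 also: 0% = DMSO-treated cells and 100% = Gossypol at 36 µM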). To be noted: HEK293 GAL4-SRC2 luciferase reporter, at 8.9 µM, hits give high values. In general terms: In a reporter assay the amount or activity of a reporter protein is the signal.
Nuclear receptor coactivator 2 (Homo sapiens), sequence (Q15596 whole entry, looked up, the tested form may be a part): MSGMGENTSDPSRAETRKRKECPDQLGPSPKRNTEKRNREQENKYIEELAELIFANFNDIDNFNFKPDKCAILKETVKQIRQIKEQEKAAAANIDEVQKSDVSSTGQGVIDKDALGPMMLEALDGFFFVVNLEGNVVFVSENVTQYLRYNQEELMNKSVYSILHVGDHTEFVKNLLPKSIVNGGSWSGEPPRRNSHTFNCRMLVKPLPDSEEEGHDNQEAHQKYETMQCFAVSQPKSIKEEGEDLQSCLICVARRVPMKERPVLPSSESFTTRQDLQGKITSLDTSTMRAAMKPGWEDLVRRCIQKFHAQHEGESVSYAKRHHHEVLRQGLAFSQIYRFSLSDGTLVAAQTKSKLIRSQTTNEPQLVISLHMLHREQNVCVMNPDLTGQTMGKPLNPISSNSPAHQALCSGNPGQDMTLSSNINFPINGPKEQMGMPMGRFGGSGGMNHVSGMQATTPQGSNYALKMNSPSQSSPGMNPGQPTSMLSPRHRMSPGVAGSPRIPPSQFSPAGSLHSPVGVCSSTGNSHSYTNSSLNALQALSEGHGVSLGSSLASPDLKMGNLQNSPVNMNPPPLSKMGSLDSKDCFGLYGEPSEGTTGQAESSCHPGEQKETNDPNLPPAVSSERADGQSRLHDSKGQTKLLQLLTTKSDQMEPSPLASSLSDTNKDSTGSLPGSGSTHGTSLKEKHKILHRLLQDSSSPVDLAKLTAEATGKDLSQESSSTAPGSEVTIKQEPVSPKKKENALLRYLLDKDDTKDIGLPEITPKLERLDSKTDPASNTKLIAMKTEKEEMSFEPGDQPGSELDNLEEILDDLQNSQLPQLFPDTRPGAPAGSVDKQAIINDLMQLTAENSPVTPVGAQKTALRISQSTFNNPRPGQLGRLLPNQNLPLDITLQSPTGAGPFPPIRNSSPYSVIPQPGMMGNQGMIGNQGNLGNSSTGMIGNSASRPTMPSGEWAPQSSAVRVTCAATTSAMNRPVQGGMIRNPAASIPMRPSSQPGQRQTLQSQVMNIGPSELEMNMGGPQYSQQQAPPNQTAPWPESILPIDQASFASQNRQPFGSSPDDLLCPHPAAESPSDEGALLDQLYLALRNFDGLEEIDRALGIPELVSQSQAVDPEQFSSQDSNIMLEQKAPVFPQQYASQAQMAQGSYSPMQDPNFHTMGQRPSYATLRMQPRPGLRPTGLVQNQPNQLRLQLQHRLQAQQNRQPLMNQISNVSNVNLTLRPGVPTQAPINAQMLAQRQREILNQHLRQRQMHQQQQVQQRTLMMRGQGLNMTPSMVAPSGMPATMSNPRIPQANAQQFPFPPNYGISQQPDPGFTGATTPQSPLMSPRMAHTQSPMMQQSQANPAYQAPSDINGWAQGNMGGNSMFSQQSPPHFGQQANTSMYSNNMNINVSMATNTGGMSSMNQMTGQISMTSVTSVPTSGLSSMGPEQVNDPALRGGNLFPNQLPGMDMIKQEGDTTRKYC

Turning to `CCOC(=O)c1c(C)[nH]c(C(=O)Nc2ccc(NC(C)=O)cc2)c1C`, the figures for the inhibition in experiment [1] and in experiment [2] were 6.79% and 8.17%, respectively.
On the same counts, the results for `O=[N+]([O-])c1cccc2c(N3CCCC3)ccnc12` are 11.7% and -23.4%.
Consider `O=C(Nc1ccc(F)cc1)c1nc(S(=O)(=O)Cc2ccccc2)ncc1Cl`, for which the inhibition in experiment [1] was 36.6% (active); in experiment [2] it was 37.9%.
For `CC(=O)Nc1ccc(NC(=O)c2ccc(-c3ccnn3C)c3ccoc23)cc1`, the inhibition was -6.57% in experiment [1] and 26.4% in experiment [2].
For `O=C(C1=NN[C@@H]2C(=O)N(c3cccc(C(F)(F)F)c3)C(=O)[C@H]12)c1ccc2ccccc2n1`, the inhibition in experiment [1] is 2.15%; in experiment [2], 6.3%.
